The whole screen tested about 5,500 compounds, of which about 2,000 (36%) were called active. Inconclusive results (about 18%) are left out. The list shows a part of the results. Values without a mark were called inactive. Rule as the data show it: active = normalized growth mostly below about 0.91 (no sharp cut-off); inconclusive = no clear call, values can overlap the other calls; inactive = mostly above about 0.92.
Test: chemical genetic growth profiling, strain panel (AID 1159580);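 also: tested at 20 µM; growth read once vehicle control cultures reached saturation at 30 °C; 1 = growth at the plate median or of vehicle wells; lower values mean less growth of the strain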
Details: S. cerevisiae deletion strains, growth OD
[1] = locus YHR030C, strain SLT2, active compounds read low
[2] = locus YHR079C, strain IRE1, active compounds read low
[3] = locus YJL095W, strain BCK1, active compounds read low
[4] = locus YJR066W, strain TOR1, active compounds read low
[5] = locus YLR113W, strain HOG1, active compounds read low
[6] = locus YNL183C, strain NPR1, active compounds read low
[7] = locus YOR231W, strain MKK1, active compounds read low
[8] = locus YPL256C, strain CLN2, active compounds read low

Row | SMILES | normalized growth [1] | normalized growth [2] | normalized growth [3] | normalized growth [4] | normalized growth [5] | normalized growth [6] | normalized growth [7] | normalized growth [8]
1 | CCc1oc2ccccc2c1C(=O)c1cc(Br)c(O)c(Br)c1 | 0.0985 (active) | 0.111 (active) | 0.101 (active) | 0.00147 (active) | 0.124 (active) | 0.06 (active) | 0.105 (active) | 0.13 (active)
2 | O=C(O)c1ccccc1-c1c2cc(I)c(=O)c(I)c-2oc2c(I)c(O)c(I)cc12 | 0.991 | 1 | 0.992 | 0.903 | 0.942 | 0.93 | 1.02 | 1.01

— PubChem BioAssay AID1159580 (chemical genetic matrix, 2015)
